SDO1 yeast rescue = growth rescue of sdo1-depleted yeast, primary screen, S. cerevisiae, bone marrow failure model. S. cerevisiae sdo1-depleted JHY4D growth rescue, OD600 30 h; hits give high values; pdr5 snq2 efflux-pump mutant strain. z-score at 10 µM. actives 0.21% (n = 140,000). AID 817, 2007;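 active = z-score above 3 at both the 24 hr and the 30 hr optical density reads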;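 also: z-score against mean and SD of all compound wells on the same plate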
Phagocytosis inh = inhibitors of macrophage phagocytosis, primary screen, imaging, J774A.1 cells, IgG beads. inhibition, % at 5 µM. J774A.1 macrophage IgG-bead phagocytosis. actives 0.07% (n = 110,000);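 active = inhibition above the mean of the plate negative controls plus 5 SD, cut at about 13% in these data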;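 also: phagocytic index as fraction of beads internalized from green versus red external bead signal; plate controls were DMSO negative control for no effect and cytochalasin-D positive control for full effect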
VCAM1 TNFa inh = inhibitors of TNFa-induced VCAM1 expression, primary screen, imaging, HUVEC, TNFa stimulus, immunofluorescence; HUVEC TNFa-induced VCAM-1 immunofluorescence, high-content imaging; inhibition, % at 2 µM; actives 0.48% (n = 95,000); AID 802, 2007;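 active = inhibition above the batch mean plus 3 SD, with images confirmed as a hit by eye, cut at about 37% in these data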;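 also: 0% = TNF-stimulated DMSO wells and 100% = unstimulated control wells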
E-sel TNF inh = E-selectin induction blockers in HUVEC – imaging, immunofluorescence, high content, primary screen. HUVEC TNFa-induced E-selectin immunofluorescence. inhibition, % at 2 µM. AID 1246, 2008. actives 0.71% (n = 120,000);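 active = inhibition above the batch mean plus 3 SD, and confirmed as a hit on visual image review, cut at about 43% in these data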;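 also: 0% = TNF-stimulated DMSO wells and 100% = unstimulated control wells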
F-actin modifier = modifiers of F-actin cytoskeleton organization, primary screen, imaging, HUVEC, phalloidin staining, high-content imaging; actives 0.18% (n = 91,000); AID 836, 2007; HUVEC TNFa F-actin phalloidin imaging; inhibition, % at 2 µM;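 active = inhibition above the batch mean plus 3 SD and confirmed as a hit by visual image inspection, cut at about 30% in these data, passing the limit was not always enough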
HUVEC tox TNFa = cytotoxicity in TNFa-stimulated HUVEC, primary screen, cytotoxicity control for VCAM1 expression modulator project, imaging, Hoechst nuclei count; HUVEC TNFalpha-stimulated, Hoechst cell count; cell count reduction, % at 2 µM; actives 0.17% (n = 93,000); AID 848, 2007;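 active = cell count reduction exceeding the screen mean by over 5 SD, scaled to untreated wells per plate, cut at about 78% in these data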;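 also: cells counted after 24 h of TNF alpha exposure following the 1 h pretreatment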
The depositor's hits bear a star; . = not tested or not shown; [ ] = remark or other dose. Most compounds without a hit are left out; they make up all but 1.2% or so of the library.

SMILES | SDO1 yeast rescue | Phagocytosis inh | VCAM1 TNFa inh | E-sel TNF inh | F-actin modifier | HUVEC tox TNFa
Oc1ccc(N=Nc2n[nH]c(-c3ccc(Cl)cc3)n2)cc1 | 0.46 | -4 | 11 | -10 | 52* | -19
O=C(COC(=O)c1ccccc1C(=O)c1ccc(Cl)c([N+](=O)[O-])c1)NC1CCCCCC1 | -1.1 | 2 | 87* | 9 | 20 | 28
CCC1=Nc2cc(C(=O)NCCCOC)ccc2Sc2ccccc21 | -0.11 | 2 | 60* | 33 | -22 | 42
CCCN1CCc2[nH]c(=S)[nH]c(=O)c2C1 | 1.1 | -9 | . | 68* | . | .
NC(=O)C(=O)NCCCN1CCOCC1 | . | . | . | -2 | . | .
COCCn1c(SCc2cnc(-c3ccccc3)s2)nnc1-c1ccncc1 | -1.2 | 0 | 9 | 1 | 11 | -32
CCn1nc([N+](=O)[O-])c2c(-c3nc4ccccc4o3)c(N)n(CCCOC)c2c1=O | . | . | . | -6 | . | .
COc1cc(NC(=O)CN2CCC(C)CC2)c(C)cc1[N+](=O)[O-] | 1.2 | -9 | . | 83* | . | .
O=C(O)C(=O)/C(=C\c1ccccc1)c1ccc2ccccc2n1 | -0.37 | -1 | 2 | 91* | 6 | -9
CN1CCN(S(=O)(=O)c2cccc(S(=O)(=O)c3ccc(Cl)cc3)c2)CC1 | 0.81 | 1 | 8 | -2 | 13 | -17
O=c1[nH]c2ccccc2n1Cc1ccccc1 | 0.38 | 0 | 6 | 7 | 1 | -34
N/C(Cc1cccs1)=N\OC(=O)COc1ccccc1Cl | -2.2 | 0 | -16 | -5 | 4 | -9
S=C(NCc1cccs1)Nc1cccc(Cl)c1Cl | -0.79 | -3 | . | 81* | . | .
Cc1cccc(NC(=O)Nc2ccc(C#N)cc2)n1 | 0.74 | 0 | . | 55* | . | .
COc1cccc(N2CCN(c3ncnc4c3[nH]c3ccccc34)CC2C)c1 (centres undefined) | -2 | . | . | -13 | . | .
COc1ccc(C(=O)NNC(=O)CSc2nnc(COc3ccccc3OC)n2C)cc1 | 0.88 | -6 | . | -3 | . | .
CCOC(=O)/C=C/C(=O)OCC(=O)Nc1ccc(OC)c(Cl)c1 | -1.8 | . | . | 29 | . | .
C=C(C)CN1CCN(S(=O)(=O)c2ccc(C)c(N(C)S(=O)(=O)c3ccc(C)cc3)c2C)CC1 | -0.51 | -7 | . | -21 | . | .
COc1ccc(NC(=O)/C(Cl)=C(/Cl)S(=O)Cc2ccccc2Cl)cn1 (centres undefined) | . | . | . | 100* | . | .
Cc1ccc(/C=C/C(=O)Nc2nnc(SCc3ccc(C#N)cc3)s2)o1 | -0.32 | . | . | 3 | . | .
O=C(Nc1nnc(SCC(=O)N2CCOCC2)s1)c1ccccc1Cl | 1.1 | 37*[artifact] | . | . | . | .
O=S(=O)(C/C(=C/CO)S(=O)(=O)c1ccccc1)c1ccccc1 | 1 | 4 | 86* | 100* | -2 | 30
COc1cc(/C=N/NC(=O)c2cn(-c3cccc(C)n3)cn2)ccc1O | . | . | . | -35 | . | .
Cc1cccnc1Nc1nc(-c2ccccn2)cs1 | -2.7 | 2 | 94* | 19 | -4 | 73
COc1ccc(OC)c(C2CC(=O)c3c([nH]c(C(=O)OC(C)C)c3C)C2)c1 (centres undefined) | -2.1 | 0 | 41* | 12 | 7 | 57
SMILES | SDO1 yeast rescue | Phagocytosis inh | VCAM1 TNFa inh | E-sel TNF inh | F-actin modifier | HUVEC tox TNFa
O=C(/C=C/Nc1cccc(C(F)(F)F)c1)c1ccc(Oc2ncccn2)cc1 | -0.02 | -2 | -27 | 64* | 4 | -38
CC1C/C(=C/c2ccncc2)C(=O)/C(=C/c2ccncc2)C1 (centres undefined) | . | . | . | 100* | . | .
O=C(CCc1ccc(Oc2cc([N+](=O)[O-])cc([N+](=O)[O-])c2)cc1)N1CCCCCC1 | -1.4 | -8 | . | -14 | . | .
CCOc1ccc(C2=CS/C(=C(\C#N)c3nnc4n3CCCCC4)N2CC)cc1 | -0.65 | . | 25 | 19 | -76 | -14
CSC1=NCCN1CCOc1ccccc1 | . | . | . | -21 | . | .
Cc1ccc(NC(=O)C2CCCN(S(=O)(=O)c3c(C)noc3C)C2)nc1 (centres undefined) | -0.17 | -2 | -16 | 65* | 33 | -3
O=C(Oc1cc(=O)n2ccccc2n1)c1ccccc1 | 0.58 | -8 | . | . | . | .
CC1CC(=O)NN=C1c1ccc(NCCO)c([N+](=O)[O-])c1 (centres undefined) | -0.09 | -2 | 40* | -21 | -41 | 25
CN(C)CCCNC(=S)N1CCn2c(nc3ccccc32)C1 | -0.31 | -2 | . | -31 | . | .
Cc1oc2c(CN3CCOCC3)c(O)ccc2c(=O)c1-c1ccc(Br)cc1 | -0.19 | -1 | 29 | 4 | 2 | -40
FC(F)(F)c1cc(-c2ccc3c(c2)OCO3)nc(NCc2ccco2)n1 | -1.2 | 0 | 78* | 19 | -7 | 78*
CNc1nc(C(=O)O)nc(N2CCOCC2)n1 | 0.21 | . | . | 15 | . | .
CCc1ccc2oc(-c3cc(N)ccc3O)nc2c1 | -2 | 0 | 39* | 36 | -6 | 0
COc1ccc(OC)c(NC(=O)c2ccc(-c3cccs3)cc2)c1 | . | . | . | 53 | . | .
CCN(CC)c1ccc2c(c1)OC(N)=C(C#N)C2c1cccnc1 (centres undefined) | -0.24 | . | 39* | . | -51 | 51
Cc1noc(/C=C/c2ccco2)c1S(=O)(=O)N1CCC(C(=O)NCc2ccco2)CC1 | -0.46 | -1 | 2 | . | 4 | -37
CCN(CC)CC(C)CNC(=O)CN1C(=O)CSc2ccc(S(=O)(=O)N3CCOCC3)cc21 (centres undefined) | 0.22 | 0 | . | -18 | . | .
COc1ccc(-c2n[nH]c(C(F)(F)F)c2-c2cc3ccccc3o2)c(O)c1 | -2.4 | 4 | -26 | 43* | . | 18
O=C(c1cc(S(=O)(=O)N2CCCCC2)c(Cl)cc1N1CCOCC1)N1CCOCC1 | 0.16 | 0 | -7 | -19 | 16 | -7
CCn1cc(C(=O)O)c(=O)c2cc(F)c(N/N=C/c3ccccc3[N+](=O)[O-])cc21 | -1.2 | -16 | . | . | . | .
COc1ccc(OC)c(C2C3=C(COC3=O)Nc3cc4c(cc32)OCO4)c1 (centres undefined) | -0.24 | . | 96* | 0 | 16 | 76
C=CCn1c(N2CCCC2)nc2c1c(=O)[nH]c(=O)n2C | 0.11 | -1 | 41* | 22 | 7 | 22
O=C(Nc1cc(=O)[nH]c2ncnn12)c1ccc(Cl)cc1Cl | 0.28 | 3 | 12 | 62* | 17 | -9
CCOC(=O)C1C(=O)NC(N2CCCCC2)=NC1c1ccco1 (centres undefined) | 1.1 | -1 | 97* | 1 | -16 | 12
CN(c1ccc(C(=O)NCC2CCCO2)cc1)S(C)(=O)=O (centres undefined) | 1.5 | 0 | 12 | 65* | 13 | -13
O=c1/c(=C/c2ccc(O)cc2)sc2nc3cc(Br)cnc3n12 | . | . | . | -26 | . | .
CCOC(=O)NC(=O)/C(C#N)=C(/C)N(C)C | . | . | . | 41 | . | .

Bioassay records: PubChem BioAssay, several laboratories
